Hit rate of the full screen: of about 48,000 compounds, about 13,000 (27%) showed an effect of 50% or more. The list shows a part of the results.
The compounds below were run on Wolbachia pipientis (assay: Anti-Wolbachia Cell-Based Screen). Conditions: 5 µM.
Assay type: functional
Parameters: scale not given: in the data most compounds retested in dose-response had high values

Row | SMILES | Percent Effect [%]
1 | CC(=O)N1CCCC1c1csc(Nc2cnccn2)n1 (stereo not given) | -5.394
2 | CCN1Cc2c(C(=O)NC)ncn2-c2ccccc2S1(=O)=O | -8.627
3 | Cc1ccccc1CS(=O)(=O)CC(=O)N(C)Cc1cccc(F)c1 | -33.07
4 | Cc1ccc(S(C)(=O)=O)cc1C(=O)N1CCCC(n2cncn2)C1 (stereo not given) | 123.8
5 | COCCc1noc(CN(C)c2nc(C)cc(C)n2)n1 | 101
6 | Cn1ccc(CN2CCCC2c2ccc3c(c2)OCCCO3)cc1=O (stereo not given) | 3.687
7 | CNC(=O)CC1CCN(C(=O)NCc2coc3ccccc23)CC1 | -8.978
8 | CSc1ccc(NCC(=O)NC(=O)NCC(F)(F)F)cc1F | 2.815
9 | CN1CCCN(C(=O)NCc2csc(Br)c2)CC1 | -2.09
10 | COc1ccc(NC(C)C(=O)N2CCN(Cc3ccccc3)CC2)cn1 (stereo not given) | 10.35
11 | COc1ccccc1OC1CCN(C(=O)CCCN2CCOCC2)CC1 | 10.26
12 | CN(Cc1ccccc1NCc1cccnc1)C(=O)c1cccs1 | 7.108
13 | O=C(CN1C(=O)CCC1=O)NCc1nn(C2CCCC2)c2c1CCCC2 | -9.274
14 | CCc1nc(C2CCCN2C(=O)CCNS(C)(=O)=O)no1 (stereo not given) | 1.725
15 | COc1cnc(N2C[C@H](CO)C[C@H](CN3CCOCC3)C2)nc1 | -6.58
16 | CCOc1ncccc1CNC(=O)N1CCCC1c1cccs1 (stereo not given) | -31.15
17 | CN(C)CCN1C(=O)CCCC12CCCN(C(=O)c1cc[nH]n1)C2.O=C(O)C(F)(F)F (stereo not given) | 101.5
18 | CCOc1ccc(Cl)c(C(=O)N2CCN(CC(C)(C)O)CC2)n1 | 117.3
19 | CCc1ccc(C(=O)N2CCN(CCS(C)(=O)=O)CC2)o1 | -5.31
20 | Cc1cc(NC(=O)C(C)N2CCN(c3nc(C)cs3)CC2)on1 (stereo not given) | 1.656
21 | CC(C)C[C@H](N)COc1cccc(F)c1Oc1ccc(Cl)cc1 | 75.53
22 | Cc1cc(N(C)C)nc(C2COCCN2Cc2cscn2)n1 (stereo not given) | 100.1
23 | Cn1ccc(C(=O)Nc2cc(F)ccc2OCC2CCCO2)cc1=O (stereo not given) | 108.3
24 | CC(C)n1ccnc1CNC(=O)c1cccc(CCC(C)(C)O)c1 | 1.765
25 | NC(=O)CC1CCN(C(=O)NCc2ccccc2-n2cccn2)CC1 | 4.172
26 | CN1CCCC2(CC1)CCN(C(=O)CCc1ccccc1O)CC2 | -5.541
27 | COc1ccccc1CCN[C@@H]1c2ccccc2C2(CCNCC2)[C@H]1O | -1.43
28 | Cc1ncc(-c2ccccn2)c(CCNC(=O)C2CCCC2)n1 | 121.3

Row | SMILES | Percent Effect [%]
29 | CCOc1ncccc1CNC(=O)Nc1ccccc1 | 95.65
30 | Cc1nc(C)n(CC2CN(CCOc3ccccc3F)CCO2)n1 (stereo not given) | 5.326
31 | CN(Cc1cc(Cl)cc2cccnc12)CC1CCN(CCO)CC1 | -4.482
32 | Cc1ccc(C(=O)NCC(C)Cn2ccnc2C)c(=O)[nH]1 (stereo not given) | -21.01
33 | COCCn1cc(C(=O)N2CCCC2c2ccccc2C)ccc1=O (stereo not given) | -35.63
34 | COc1cc(N2C[C@H]3OCC[C@H]3[C@H](C(=O)NC3CC3)C2)ncn1 | -4.655
35 | CCc1nc(NS(=O)(=O)c2ccc(C)cc2Cl)no1 | -7.333
36 | Cc1ccc2[nH]c(-c3cn(C4CCNCC4)nn3)nc2c1C | 9.5
37 | NC(=O)c1cc2c(nc1-c1ccc3c(c1)OCCO3)CCC2 | -8.871
38 | CCCc1nnc(N2CCC(N3CCCC(O)C3)CC2)o1 (stereo not given) | 11.24
39 | Cn1ccc(C(=O)N(CC(F)(F)F)c2cccc(Cl)c2)cc1=O | -11.93
40 | O=c1[nH]cnc2c1CCN(S(=O)(=O)c1ccc(Cl)cc1)C2 | 81.06
41 | NC(=O)c1c(NC(=O)CCC(=O)O)sc2c1CCc1ccccc1-2 | 188.5
42 | CCc1nc(C2CCCN(C(=O)c3ccc(OC)cc3)C2)no1 (stereo not given) | 87.64
43 | CCOc1cccc(NS(=O)(=O)c2cc(C(=O)O)cs2)c1 | 19.91
44 | CN1CC2(CCN(C(=O)c3ccc4c(=O)n(C)cnc4c3)C2)OC1=O (stereo not given) | -9.693
45 | Cc1cnc(C(=O)N2C[C@H]3CCCC(OCc4cccnc4)[C@H]3C2)cn1 (stereo not given in full) | -8.577
46 | O=C(CCCc1ncc(-c2ccccc2)o1)N1CCN(CCO)CC1 | -1.483
47 | O=C(c1cncs1)N1CCOCC(Cc2ccncn2)C1 (stereo not given) | 102.2
48 | CS(=O)(=O)N1CCN(CC(O)COc2ccc(F)cc2)CC1 (stereo not given) | -6.942
49 | CCCN(Cc1ccc(C#N)cc1)Cc1nnsc1Cl | 8.987
50 | CC(C)c1ccc(CCC(=O)N(C)C2CCN(C)C2=O)cc1 (stereo not given) | -1.182
51 | O=C(O)C(F)(F)F.O=C1CC[C@H]2[C@H](CCN2c2ccccn2)N1CC1CCOCC1 | -16.88
52 | O=C(NCc1ccco1)[C@@]12CCO[C@@H]1CCN(C1CCC1)C2.O=C(O)C(F)(F)F | -7.517
53 | O=C(NCCc1ccccn1)NC1CCN(c2ncccn2)CC1 | 4.674
54 | Cc1nc(C)n(C2CCCN(C(=O)Cc3cn4ccccc4n3)C2)n1 (stereo not given) | 141.6
55 | C[C@@H]1CN(C(=O)c2ccc(C#N)nc2)C[C@@]1(O)C1CC1 | -20.15

Reference: ChEMBL document CHEMBL3988442, “University of Dundee, Small-Polar-MMV Screening Library” (2021)
